According to PubChem BioAssay (Tox21):
Values joined by “and” are separate entries in the source; they are usually repeats but may differ in a detail not shown here. Identical values can stand only once. Inconclusive results are not listed. Some compounds were tested as several samples or in several runs, with calls that do not always agree. Active and inactive are the calls of the source. Unless noted, calls follow the shape of the dose curve; as a rule, active = well fitted curve in the direction sought with a large enough effect in the repeat runs; inconclusive = weak or mixed curves; inactive = no such curve, though single readings can be large; an effect the other way counts as inactive or inconclusive.

Experiments:
[1] = A CellTox Green Cytotoxicity Assay to monitor cytotoxicity in HEK293 cells - 32 hour (AID 1224881); also: nearly all actives have a fitted effect of over 40% in size
Summary of the method: (§1)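 Read-out: fluorescence of a cell-impermeant cyanine dye staining DNA of dead cells, proportional to cytotoxicity. HEK293, 600 cells/well with reagent, compound (23 nL DMSO) added after 5 h; reads at 0, 8, 16, 24, 32, 40 h.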

[2] = A CellTox Green Cytotoxicity Assay to monitor cytotoxicity in HepG2 cells - 0 hour (AID 1224882); also: nearly all actives have a fitted effect of over 35% in size
Summary of the method: (§2)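 HepG2, 600 cells/well premixed w/ CellTox Green; 5 h settle, 37 C/5% CO2; pintool cpd add (DMSO); 37 C, 40 h; fluorescence read at 0, 8, 16, 24, 32, 40 h.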

[3] = A CellTox Green Cytotoxicity Assay to monitor cytotoxicity in HepG2 cells - 32 hour (AID 1224883); also: nearly all actives have a fitted effect of over 50% in size; also: potency is read from the fitted curve at half-maximal effect
Summary of the method: as §2

[4] = A CellTox Green Cytotoxicity Assay to monitor cytotoxicity in HEK293 cells - 8 hour (AID 1224884); also: nearly all actives have a fitted effect of over 35% in size
Summary of the method: as §1

[5] = qHTS RealTime-Glo MT Cell Viability Assay in HepG2 cells - 16 hour (AID 1224885); also: nearly all actives have a fitted effect of over 50% in size
Summary of the method: (§3)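 HepG2 cells were seeded at 600 cells/well together with NanoLuc luciferase and a cell-permeant prosubstrate, preincubated 5 h at 37 C/5% CO2, then pin-dosed with compounds in DMSO. Nonlytic luminescence from viable cells was read at each time point.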

[6] = qHTS RealTime-Glo MT Cell Viability Assay in HEK293 cells - 24 hour (AID 1224886); also: top concentration of the series differs between compounds; nearly all actives have a fitted effect of over 50% in size
Summary of the method: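 HEK293 cells were seeded at 600 cells/well together with NanoLuc luciferase and cell-permeant prosubstrate, preincubated 5 h at 37 C/5% CO2, then given compound in DMSO by pintool. Luminescence from viable-cell prosubstrate reduction was read repeatedly over 40 h.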

[7] = qHTS RealTime-Glo MT Cell Viability Assay in HEK293 cells - 8 hour (AID 1224887); also: top concentration of the series differs between compounds; nearly all actives have a fitted effect of over 50% in size
Summary of the method: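 Luminescence readout at each listed time point; HEK293, 600 cells/well, RealTime-Glo MT reagent added with cells; compounds pinned (23 nL in DMSO) after 5 h at 37 C; continuous culture at 37 C.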

[8] = A CellTox Green Cytotoxicity Assay to monitor cytotoxicity in HEK293 cells - 16 hour (AID 1224888); also: nearly all actives have a fitted effect of over 35% in size
Summary of the method: as §1

[9] = qHTS RealTime-Glo MT Cell Viability Assay in HepG2 cells - 0 hour (AID 1224889); also: nearly all actives have a fitted effect of over 50% in size
Summary of the method: as §3

[10] = A CellTox Green Cytotoxicity Assay to monitor cytotoxicity in HepG2 cells - 8 hour (AID 1224890); also: nearly all actives have a fitted effect of over 45% in size; also: potency is read from the fitted curve at half-maximal effect
Summary of the method: as §2

[11] = qHTS assay to identify small molecule antagonists of the estrogen receptor alpha (ER-alpha) signaling pathway using the BG1 cell line in the presence of 0.1 nM 17-beta-estradiol - cell viability counter screen (AID 1259241); also: nearly all actives have a fitted effect of over 40% in size
Summary of the method: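 The cell line endogenously expresses full-length ER-alpha and carries four EREs driving luciferase. Cells are cultured 5 days hormone-free, treated 22 hr with compounds and 0.1 nM estradiol, then viability is read by fluorescence.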

[12] = qHTS assay to identify small molecule antagonists of the androgen receptor (AR) signaling pathway using the MDA cell line in the presence of 0.5 nM R1881 - cell viability counter screen (AID 1259242); also: nearly all actives have a fitted effect of over 45% in size
Summary of the method: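 Live-cell protease fluorescence, CellTiter-Fluor, 30 min at 37C. Cells: MDA-kb2, 3,000/well, preincubated 5 hr. Compounds plus 0.5 nM R1881 final, 16 hr, 37C, 0% CO2.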

[13] = qHTS assay to identify small molecule HDAC inhibitors (AID 1259364);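 also: wild-type HCT-116 cells with endogenous class I/II HDAC activity; top concentration of the series differs between compounds; nearly all actives have a fitted effect of over 45% in size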
Summary of the method: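 HCT-116 (wild type), 1,500 cells/well, overnight; compound 2 hr 37C 5% CO2; HDAC-Glo I/II reagent 30 min RT; luminescence readout.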

[14] = qHTS assay to identify small molecule agonists of the sonic hedgehog signaling (Shh) pathway - cell viability counter screen (AID 1259366); also: nearly all actives have a fitted effect of over 50% in size; also: potency is read from the fitted curve at half-maximal effect
Summary of the method: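 Viability measured fluorometrically (CellTiter-Fluor, 1hr, 37C) in 3T3 Gli1-Luc reporter cells after 23hr compound exposure within a 24hr incubation at 37C/5% CO2.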

[15] = qHTS assay to identify small molecule antagonists of the sonic hedgehog signaling (Shh) pathway - cell viability counter screen (AID 1259367); also: nearly all actives have a fitted effect of over 55% in size; also: potency is read from the fitted curve at half-maximal effect
Summary of the method: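 Viability was read by CellTiter-Fluor fluorescence in the same wells, reagent added 23 hr into compound treatment and incubated 1 hr at 37C. The 3T3 Gli1-Luc reporter cells (2,000/well) received conditioned medium after compound and ran 24 hr.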

[16] = qHTS assay to identify small molecule agonists of the sonic hedgehog signaling (Shh) pathway (AID 1259368; calls by dose curve;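 also: NIH/3T3-derived 3T3Gli1-Luc cells carrying a stable Gli1-driven firefly luciferase reporter; series mostly up to about 92 µM; nearly all actives have a fitted effect of over 15% in size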)
Summary of the method: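 Read-out: firefly luciferase luminescence from a Gli1 response element reporter stably integrated in NIH/3T3-derived 3T3Gli1-Luc cells, measured 30 min at room temperature after reagent addition. Compound exposure lasted 24 hr at 37 C, 5% CO2.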

[17] = target: Estrogen receptor (Homo sapiens) (UniProt P03372); assay: qHTS assay to identify small molecule antagonists of the estrogen receptor alpha (ER-alpha) signaling pathway using the BG1 cell line in the presence of 0.1 nM 17-beta-estradiol (AID 1259244); also: nearly all actives have a fitted effect of over 50% in size
Summary of the method: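 Luminescence after ONE-Glo (30 min, room temperature) measured ERE-luciferase activity in VM7Luc4E2 cells treated 22 h with compound and 0.1 nM final 17beta-estradiol as stimulator.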

[18] = qHTS assay to identify small molecule HDAC inhibitors - cell viability counter screen (AID 1259365)
Summary of the method: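 Viability readout: CellTiter-Glo luminescence. Wild-type HCT-116 cells, 2hr compound treatment following overnight attachment at 37 C.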

[19] = qHTS assay to identify small molecule phospholipidosis (PLD) inducers (AID 1259344; active = well fitted curve in the direction sought with a large enough effect; an effect the other way counts as inactive or inconclusive)
Summary of the method: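 Phospholipid accumulation was scored by imaging: fixed, Hoechst-counterstained HepG2 cells stained with LipidTOX Red after 24 h compound exposure at 37 C. Read-outs were pit count and pit intensity per well or per cell, with amiodarone and DMSO controls.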

[20] = target: Androgen receptor (Homo sapiens) (UniProt P10275); assay: qHTS assay to identify small molecule antagonists of the androgen receptor (AR) signaling pathway using the MDA cell line in the presence of 0.5 nM R1881 (AID 1259243); also: nearly all actives have a fitted effect of over 50% in size
Summary of the method: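 MDA-kb2, MMTV-luc (AR/GR elements); 3,000 cells/well; cpd + 0.5 nM R1881 final; 16 hr 37C, 0% CO2; ONE-Glo 30 min RT; luminescence.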

Measured: Potency

Sequence of Androgen receptor (Homo sapiens) (P10275 whole entry, looked up): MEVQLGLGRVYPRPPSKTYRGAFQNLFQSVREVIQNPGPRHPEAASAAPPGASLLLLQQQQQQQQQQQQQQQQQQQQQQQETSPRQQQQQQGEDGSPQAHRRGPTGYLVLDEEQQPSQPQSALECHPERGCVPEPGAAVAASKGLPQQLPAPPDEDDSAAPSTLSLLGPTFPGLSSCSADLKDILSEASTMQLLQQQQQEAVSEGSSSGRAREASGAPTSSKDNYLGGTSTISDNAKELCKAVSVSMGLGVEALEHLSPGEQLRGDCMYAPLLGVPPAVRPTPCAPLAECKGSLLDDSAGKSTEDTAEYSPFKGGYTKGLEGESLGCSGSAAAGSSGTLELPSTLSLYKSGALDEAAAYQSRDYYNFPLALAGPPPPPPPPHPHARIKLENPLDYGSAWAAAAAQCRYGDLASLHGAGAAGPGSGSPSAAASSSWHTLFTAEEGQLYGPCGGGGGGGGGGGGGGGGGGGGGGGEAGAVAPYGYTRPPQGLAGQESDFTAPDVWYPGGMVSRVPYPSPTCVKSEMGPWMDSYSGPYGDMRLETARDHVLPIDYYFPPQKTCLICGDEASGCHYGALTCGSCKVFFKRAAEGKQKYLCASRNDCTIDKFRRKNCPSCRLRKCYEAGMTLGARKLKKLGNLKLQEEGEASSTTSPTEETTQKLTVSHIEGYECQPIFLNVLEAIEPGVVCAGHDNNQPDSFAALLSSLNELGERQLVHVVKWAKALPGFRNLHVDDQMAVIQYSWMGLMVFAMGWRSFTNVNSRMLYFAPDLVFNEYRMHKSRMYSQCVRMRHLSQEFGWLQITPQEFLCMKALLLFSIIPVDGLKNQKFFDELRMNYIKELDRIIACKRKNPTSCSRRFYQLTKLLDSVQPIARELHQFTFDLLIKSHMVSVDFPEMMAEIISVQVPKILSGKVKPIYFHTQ
Sequence of Estrogen receptor (Homo sapiens) (P03372 whole entry, looked up): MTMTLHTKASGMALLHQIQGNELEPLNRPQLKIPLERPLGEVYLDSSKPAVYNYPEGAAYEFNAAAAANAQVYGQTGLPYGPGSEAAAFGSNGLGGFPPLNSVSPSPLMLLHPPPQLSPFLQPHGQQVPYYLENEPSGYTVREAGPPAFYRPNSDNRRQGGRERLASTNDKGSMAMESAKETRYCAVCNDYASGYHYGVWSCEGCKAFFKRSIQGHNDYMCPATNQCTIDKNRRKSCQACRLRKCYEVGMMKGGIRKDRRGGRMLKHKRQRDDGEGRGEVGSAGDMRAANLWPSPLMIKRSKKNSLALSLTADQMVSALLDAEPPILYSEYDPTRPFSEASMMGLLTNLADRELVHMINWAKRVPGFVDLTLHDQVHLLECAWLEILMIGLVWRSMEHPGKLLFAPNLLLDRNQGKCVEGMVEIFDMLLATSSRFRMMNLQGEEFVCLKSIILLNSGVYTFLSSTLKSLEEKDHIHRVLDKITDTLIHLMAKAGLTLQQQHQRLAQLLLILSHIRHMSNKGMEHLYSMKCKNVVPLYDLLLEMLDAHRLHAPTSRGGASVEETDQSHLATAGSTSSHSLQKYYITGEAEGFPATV

O=C(O)Cc1c[nH]c2ccccc12
not listed: [17] | [18] | [19] | [20]
inactive: all other assays above

COc1ccc(N)c(OC)c1
not listed: [15] | [18] | [19] | [20]
inactive: all other assays above

CCCOC(=O)NCCCN(C)C
not listed: [17] | [19] | [20]
inactive: all other assays above

O=C(NCC1CCCCN1)c1cc(OCC(F)(F)F)ccc1OCC(F)(F)F (stereo unspecified)
not listed: [17] | [20]
inactive: all other assays above

Clc1cccc(Cl)c1NC1=NCCN1
not listed: [17] | [20]
inactive: all other assays above

CCCOCC(C)O (stereo unspecified)
not listed: [4] | [17] | [19]
inactive: all other assays above

C=C(CC(=O)O)C(=O)O
not listed: [15] | [17] | [18] | [19] | [20]
inactive: all other assays above

COc1ccccc1[N+](=O)[O-]
not listed: [17] | [19] | [20]
inactive: all other assays above

O=C1C(N(CO)C(=O)NCO)N(CO)C(=O)N1CO (stereo unspecified)
not listed: [15] | [18] | [19] | [20]
inactive: all other assays above

Cc1ncc(CO)c(CO)c1O
not listed: [17] | [18] | [20]
inactive: all other assays above

NCCNCCNCCN
not listed: [17] | [20]
inactive: all other assays above

COC(=O)/C=C\C(=O)OC
not listed: [4] | [17] | [19] | [20]
inactive: all other assays above

O=C1CCCCCCCCCCC1
not listed: [1] | [19] | [20]
inactive: all other assays above

CO[Si](CCCNCCN)(OC)OC
15.6 µM (active) and inactive: [15]
inactive and 49 µM (active): [3] | [10]
5.53 µM (active) and inactive: [14]
not listed: [4] | [17] | [19]
inactive: all other assays above

O=C(O)C1=NN(c2ccc(S(=O)(=O)O)cc2)C(=O)C1
not listed: [4] | [15] | [19] | [20]
inactive: all other assays above
